Data on 102 molecules can be found in PubChem BioAssay AID652233 (Johns Hopkins Ion Channel Center, 2013).

Out of some 2,300 compounds screened, fewer than 10 were called active.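 How the source made its calls: active means yellow fluorescent protein signal ratio exceeding the buffer control mean by over 5 SD of those controls; inactive means the rest.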 Not all results are given here.

The nature of this assay: iodide YFP quench changes in parental YFP-HEK293, counter-screen for TMEM16A inhibitor project, cell-based (AID 652233).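 Further: ratio is mean of duplicate wells from kinetic YFP trace.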 The conditions noted are these: ionomycin, at 10 µM.
With `Cc1nc2ccccc2cc1OCc1ccc(F)cc1`, the YFP ratio F(max-min)/F0 was -0.66 (inactive).

For the molecule `CCCCNC(=O)CSc1nc2n[nH]c(C)c2c(=N)n1-c1cccc(Cl)c1C`, the YFP ratio F(max-min)/F0 was -0.786 (inactive).

As for `c1ccc(-c2nnc(SCc3nc4ccccc4[nH]3)o2)cc1`, the YFP ratio F(max-min)/F0 is -1.02 (inactive). Next, `COc1ccc(OCC(=O)NCCc2ccc(S(N)(=O)=O)cc2)cc1`: -0.874 (inactive). Then `COc1ccc(S(=O)(=O)NCCCCOc2ccc(Cl)cc2)cc1`, with -1.14 (inactive); and `O=C(CNCCC1=CCCCC1)Nc1ccccc1N1CCCCCC1`, with -1.09 (inactive); and `CN(c1cccc(NC(=O)c2ccc(CN3CCc4ccccc4C3)cc2)c1)S(C)(=O)=O`, with -0.916 (inactive). Turning to `Cc1ccc(-n2ncc3c(N4CCN(c5ccc(F)cc5)CC4)ncnc32)c(C)c1`, the YFP ratio F(max-min)/F0 was -0.733 (inactive). Next, `CCCCCc1ccc(-c2ccc(C(=O)O)cc2)nc1`: -0.857 (inactive). Next, `O=C(Nc1cccc(S(=O)(=O)Nc2ccc(Cl)cc2)c1)c1ccc2c(c1)OCCO2`: -1.08 (inactive); `S=C(NCc1ccc(Cl)cc1)NC12CC3CC(CC(C3)C1)C2`: -1.22 (inactive).

Turning to `Cc1nc(C)c(-c2csc(NCCc3ccccc3)n2)s1`, the YFP ratio F(max-min)/F0 was -0.901 (inactive). Next, `Cc1cc(C)cc(NS(=O)(=O)c2ccc(Oc3ncc(C(F)(F)F)cc3Cl)cc2)c1`: -0.961 (inactive); `N#Cc1nc(COc2ccc(-c3ccccc3)cc2)oc1NCc1cccnc1`: -0.991 (inactive).

`Cn1c(=O)n(C)c2cc(S(=O)(=O)N3CCCc4ccccc43)ccc21`: the YFP ratio F(max-min)/F0 was -1.35 (inactive). Regarding `COc1ccc(CNc2nnnn2C)cc1`, the YFP ratio F(max-min)/F0 is -0.894 (inactive). Then `O=C1c2ccccc2C(Nc2ccc3c(c2)OCCO3)N1Cc1ccco1` (configuration not stated), with -0.965 (inactive); and `O=C(COC(=O)CCc1c[nH]c(=O)[nH]1)Nc1ccccc1Cl`, with -0.772 (inactive). Then `N#CC1=C(SCc2ccccc2)NC(=O)C(C#N)C12CCCC2` (configuration not stated), with -0.894 (inactive); and `O=C(COc1ccccc1)NCc1ccc2c(c1)OCO2`, with -1.01 (inactive); and `S=C(NCc1cccs1)Nc1ccc(Cl)cc1`, with -1.2 (inactive). On to `Cc1ccc(C)c(N2CCN(S(=O)(=O)c3ccc4c(c3)oc(=O)n4C)CC2)c1`, for which the YFP ratio F(max-min)/F0 was -1.24 (inactive). Next, `Cc1cc(C=O)c(C)n1-c1ccc(NC2CCCCC2)c([N+](=O)[O-])c1`: -0.94 (inactive); `CC(=O)c1c(C)[nH]c(C(=O)COC(=O)c2cccc(S(=O)(=O)N(C)c3ccccc3)c2)c1C`: -1.08 (inactive). Next, `O=C(Nc1nc(-c2ccc3c(c2)OCO3)cs1)c1ccncc1`: -0.891 (inactive); `CC(NC(=O)c1ccco1)C(=O)Nc1nc(-c2ccccn2)cs1` (configuration not stated): -1.13 (inactive); `Cc1ccc(N2C(=O)S/C(=C/c3cn(C)c4ccccc34)C2=O)cc1`: -0.76 (inactive).

`COc1ccc(CN(C)C(=O)CC(c2ccccc2)c2ccccc2)cc1`: the YFP ratio F(max-min)/F0 was -1.04 (inactive). Then `CCOC(=O)N1CCN(C(=O)c2ccc3c(c2)N(Cc2ccc(C)cc2)CCS3)CC1`, with -1.18 (inactive); and `Cc1noc(C)c1COC(=O)c1cc2ccccc2cc1O`, with -0.996 (inactive).

On to `COc1ccc2[nH]cc(/C=C(/C#N)S(=O)(=O)c3ccccc3)c2c1`, for which the YFP ratio F(max-min)/F0 was -1.14 (inactive). Next, `O=C(N/N=C/c1cc(Cl)cc([N+](=O)[O-])c1O)C(O)(c1ccccc1)c1ccccc1`: -0.984 (inactive). In the case of `Cc1ccc2c(c1)N(S(=O)(=O)c1cc(-c3cc(C)no3)ccc1C)CCO2`, the YFP ratio F(max-min)/F0 was -0.714 (inactive). As for `COc1ccc(CCC(=O)c2ccc(OC)cc2)cc1`, the YFP ratio F(max-min)/F0 was -1.35 (inactive).

For `Cc1ccc(-c2noc(CSc3nnnn3-c3ccccc3)n2)cc1`, the YFP ratio F(max-min)/F0 was -0.963 (inactive). Next, `CC(C)(C)C(=O)/C(C#N)=C/c1ccc(O)cc1`: -1.08 (inactive). Then `COC(=O)c1ccc(COC(=O)c2c(C)nn(Cc3ccccc3Cl)c2Cl)o1`, with -1.29 (inactive); and `CC1=NN(c2cccc(Cl)c2)C(=O)C12CC(C)=C(C)CS2` (configuration not stated), with -1.3 (inactive). As for `CCOC(=O)c1cccc(NC(=O)CCn2nnc3ccccc32)c1`, the YFP ratio F(max-min)/F0 was -1.02 (inactive). Next, `C=C(C)Cn1c(C)cc(C)c(S(=O)(=O)c2ccccc2C)c1=O`: -0.995 (inactive); `Cc1nc2c(C(=O)NCc3ccc4c(c3)OCO4)c[nH]n2c(=O)c1Cc1ccccc1F`: -1.21 (inactive); `COC(=O)c1ccc(NC(=O)c2ccccc2NS(=O)(=O)c2ccccc2)cc1`: -0.979 (inactive). Next, `O=C(NC(=S)Nc1ccccc1C(=O)O)c1ccc(-c2ccc(Br)cc2)o1`: -1.06 (inactive); `CN1c2ccc(C=O)c3c(C=O)ccc(c23)N(C)C1(C)C`: -1 (inactive). Then `Cc1ccccc1-n1nnnc1SCCCC(=O)c1ccc(F)cc1`, with -1.2 (inactive).

In the case of `Cc1ccc(F)cc1NC(=O)Cc1nn(C)c(=O)c2ccccc12`, the YFP ratio F(max-min)/F0 was -1.06 (inactive). Then `CC(C)CNC(=S)NNC(=O)c1nn(C)cc1Cl`, with -0.979 (inactive). Next, `Cc1ccc(-n2[nH]c(C)c(/C=N/N3C(=O)c4cccc5cccc(c45)C3=O)c2=O)cc1`: -0.991 (inactive). Then `Cc1nc(SCC(=O)N2CCc3ccccc3C2)c2c(C)c(C)sc2n1`, with -1.07 (inactive); and `CSc1nsc(NC(=O)Nc2ccccc2)n1`, with -0.839 (inactive); and `CCOC(=O)N1CC=C2C(C#N)=C(N)C(C#N)(C#N)[C@H](c3cccs3)[C@H]2C1`, with -1.01 (inactive). Consider `CCC(=O)Nc1ccc2nc(C)n(Cc3ccccc3Cl)c(=O)c2c1`, for which the YFP ratio F(max-min)/F0 is -1.04 (inactive). Then `Cc1cccc(N=Nc2c(O)[nH]c3ccc(F)cc23)c1`, with -0.957 (inactive); and `COc1cccc(CNS(=O)(=O)c2ccc3c(c2)CC(C)N3C(=O)C2CCC2)c1` (configuration not stated), with -1.01 (inactive).

As for `C=CCn1c(SCC(=O)Nc2nc3ccccc3s2)nnc1-c1ccccc1O`, the YFP ratio F(max-min)/F0 was -1.05 (inactive). Turning to `Fc1ccc(CSc2nnc(-c3cc4c(s3)-c3ccccc3CC4)o2)cc1`, the YFP ratio F(max-min)/F0 is -0.984 (inactive). Then `O=C(CSCc1ccc(Cl)cc1)N1CCN(Cc2ccc3c(c2)OCO3)CC1`, with -1.19 (inactive); and `CSc1cccc(NC(=S)N(C(C)C)C(C)c2ccccn2)c1` (configuration not stated), with -0.907 (inactive); and `CCCCn1ccnc1C(=O)c1cccc(S(=O)(=O)N2c3ccccc3CC2C)c1` (configuration not stated), with -1.39 (inactive).

As for `O=C(Nc1ccccc1)c1ccccc1NC(=O)C(F)(F)F`, the YFP ratio F(max-min)/F0 is -0.833 (inactive). Next, `Cn1c(CN2CCOCC2)nc2cc(NC(=O)c3ccc(Cl)cc3)ccc21`: -0.87 (inactive); `Cc1ccc(C(=O)O)cc1-c1ccc(/C=C2\SC(=O)N(CC(=O)Nc3ccc4c(c3)OCO4)C2=O)o1`: -1.05 (inactive). Next, `CCc1cc2c(N3CCN(c4nnc(CC)s4)CC3)ncnc2s1`: -1.01 (inactive). Next, `Cc1ccc(-c2csc(-c3c[nH]c4ccccc34)n2)cc1`: -0.919 (inactive); `CN(Cc1cccnc1)C(=O)c1cc(COc2ccc3ncccc3c2)on1`: -0.909 (inactive); `CCOC(=O)C1CCN(c2ncnc3c2oc2ccc(Br)cc23)CC1`: -1.19 (inactive). Turning to `O=C1NC(=O)C2C1C(c1ccc([N+](=O)[O-])cc1)=NN2Cc1ccccc1` (configuration not stated), the YFP ratio F(max-min)/F0 is -1.22 (inactive). Then `Cc1ccc2c(c1)N(CC(=O)N1CCCc3ccccc31)C(=O)C(C)O2` (configuration not stated), with -1.08 (inactive). On to `O=S1(=O)CCN(Cc2ccccc2Cl)CC1`, for which the YFP ratio F(max-min)/F0 is -0.979 (inactive). On to `N#Cc1nc(N)nc(N(c2ccccc2)c2ccccc2)n1`, for which the YFP ratio F(max-min)/F0 is -1.24 (inactive). Turning to `CCCOc1ccc(Cc2c(Cl)nc(SC)nc2NC)cc1`, the YFP ratio F(max-min)/F0 is -1.09 (inactive).

`Cc1ccc(NC(=O)CN(C)CC(=O)Nc2cccc(F)c2)cc1[N+](=O)[O-]`: the YFP ratio F(max-min)/F0 was -0.913 (inactive). Then `CCN(CC)S(=O)(=O)c1ccc(N(C)Cc2ccc(C(F)(F)F)cc2)nc1`, with -1.04 (inactive); and `CC1CCN(C(=O)c2ccc(CSc3ccc(Cl)cc3)cc2)CC1`, with -0.991 (inactive). Next, `COc1ccc(-n2c(C)cc(C(=O)CSc3nnc(-c4cccs4)o3)c2C)cc1`: -1.16 (inactive); `CCn1nccc1C(=O)Nc1ccc(S(=O)(=O)NC23CC4CC(CC(C4)C2)C3)cc1`: -1.03 (inactive); `O=C(CN1CCN(C(=S)NC2CCCC2)CC1)Nc1ccc(Oc2ccccc2)cc1`: -1.09 (inactive). Then `Cc1ccc(N)cc1-n1c(C)ccc1C`, with -1.02 (inactive); and `CN(C)c1cc[n+](Cc2ccccc2)cc1`, with -1.12 (inactive); and `Cn1c(CCN2CCCCCC2)nc2cc(NC(=O)Nc3ccccc3)ccc21`, with -1.1 (inactive). As to `COc1cc(CC(=O)Nc2nc(-c3ccc(F)c(F)c3)cs2)cc(OC)c1OC`, the YFP ratio F(max-min)/F0 is -1.01 (inactive). Then `S=C(NCC1CCCO1)N1CCN(c2ccc(Cl)c(Cl)c2)CC1` (configuration not stated), with -0.789 (inactive); and `O=c1cc(C(F)(F)F)[nH]c(=O)n1C1CCCCC1`, with -1.23 (inactive). Next, `CCCc1cc(=S)n2c([nH]c3ccccc32)c1C#N`: -0.888 (inactive); `Cc1ccc(NC(=O)C(C)c2cccc(C(=O)c3ccccc3)c2)cc1` (configuration not stated): -1.26 (inactive). On to `Cc1nc(CNS(=O)(=O)c2ccc(Oc3ccccc3)cc2)cs1`, for which the YFP ratio F(max-min)/F0 was -1.1 (inactive). Next, `C=CCSc1nsc(NC(=O)Nc2cccc(C(C)=O)c2)n1`: -1.12 (inactive); `O=C(O)c1ccc(NC(=O)C2CCCCC2)cc1`: -1.22 (inactive); `Fc1ccc2[nH]c3c(N4CCSCC4)ncnc3c2c1`: -1.05 (inactive). Then `CCCC(=O)Nc1ccccc1N1CCN(C(=O)c2ccccc2)CC1`, with -1.02 (inactive). Turning to `COc1ccc(-c2nc(CCNC(=O)c3ccc(Br)o3)cs2)cc1`, the YFP ratio F(max-min)/F0 was -1.06 (inactive). Next, `COc1ccc(NC(=O)C2=CC(c3ccc(OC)c(OC)c3)=NS(=O)(=O)N2C)cc1`: -1.13 (inactive); `Cc1[nH]n(-c2cccc(Cl)c2)c(=O)c1-c1ccc(Cl)cc1`: -0.864 (inactive). Then `CCOC(=O)C1=C(CN2CCc3ccccc32)NC(=O)NC1c1cccc([N+](=O)[O-])c1` (configuration not stated), with -1.14 (inactive); and `Cc1ccc(C)c(N2CCN(C(=O)CCCCn3c(=O)[nH]c4ccccc4c3=O)CC2)c1`, with -1 (inactive); and `CSc1nnc2c(n1)OC(c1ccsc1)N(C(C)=O)c1ccccc1-2` (configuration not stated), with -1.24 (inactive). Then `CC(=O)c1cc(CN2CCC(C(=O)Nc3cccc(-c4cscn4)c3)CC2)cs1`, with -0.907 (inactive); and `Cc1cccc(-n2c(SCC(N)=O)nc3c(c2=O)C2(CCCCC2)Cc2ccccc2-3)c1`, with -0.969 (inactive). `COc1ccc(C(=O)NC2CCCc3c2cnn3-c2cccc(C)c2C)c(OC)n1` (configuration not stated): the YFP ratio F(max-min)/F0 is -0.94 (inactive).

As for `CCOC(=O)C(Sc1ncc(C#N)c(N)n1)C(C)C` (configuration not stated), the YFP ratio F(max-min)/F0 is -1.02 (inactive). Then `O=C(NCCc1ccc2c(c1)OCCO2)c1cc2ccccc2o1`, with -0.931 (inactive). Then `COc1ccc(Cl)cc1NC(=O)CCS(=O)(=O)c1cc2c(cc1C)NC(=O)CO2`, with -0.855 (inactive).
